Screens from PubChem BioAssay.
Pf growth 48h: P. falciparum growth inhibition at 48 hours (one generation). AID 504832. P. falciparum luciferase growth in erythrocytes, 48 h. 5.9% of 310,000 active. Potency, µM (doses to about 28.7 µM), hits mostly inhibitors
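First compound was added to culture medium, then infected red cells at 0.1% parasitemia and 2% hematocrit (final). After incubation at 37 C under 5% CO2, luciferase detection reagent was dispensed and light output recorded.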
NS1 inh: blocks influenza NS1 protein function; Potency, µM (highest dose often 46.1 µM); 0.4% of 270,000 active; calls by dose curve; also: actives are rising curves; nearly all actives have a fitted effect of over 50% in size
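S. cerevisiae expressing influenza A NS1, grown in glucose, washed, then diluted 1:100 into pH 6.0 -URA galactose medium with 23 nl compound. Growth recovery read as OD600; NS1-free strain serves as control.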
SARS PLP yeast: inhibitors of SARS-CoV papain-like protease in yeast; Potency, µM (titrated, usually from 32.9 µM), actives largely listed as activators; 0.19% of 330,000 active; S. cerevisiae expressing SARS-CoV PLpro, growth rescue; AID 485353; calls by dose curve; also: nearly all actives have a fitted effect of over 55% in size
RE007 growth inh: less growth of the S. pombe RE007 Vpr strain; S. pombe RE007 Vpr strain, BacTiter-Glo ATP luminescence, 24 h; 0.21% of 360,000 active; AID 651644; Potency, µM (top dose mostly 92.2 µM), most hits filed as inhibitors; active = well fitted falling curve with a large enough effect; inconclusive = small, poorly fitted or top-dose-only effect; inactive = no such curve, though single readings can be large or run the other way; also: nearly all actives have a fitted effect of over 50% in size
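Fission yeast RE007 carrying one integrated HIV-1 vpr copy, seeded at OD 0.01 in PMG+AL medium with 23 nL pinned compound. Grown 24 h at 30 degrees; viability read by BacTiter-Glo luminescence after 5 min.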
Pf growth 96h: P. falciparum growth inhibition at 96 hour, primary screen for plastid delayed-death inhibitors | P. falciparum luciferase reporter growth, 96 h | Potency, µM (titrated, usually from 28.7 µM), hits mostly inhibitors | AID 504834 | 6.9% of 320,000 active
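96 h incubation, 37 C, 5% CO2, of luciferase-reporter P. falciparum-infected RBCs (2% hematocrit, 0.05% parasitemia final) with test compounds; endpoint luminescence.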
Each line names hits and unclear results; the compound was inactive in the other large screens. A selection: hits, their analogues and other compounds. The true share with any hit is near 9.5%. Unless noted, calls follow the shape of the dose curve; as a rule, active = well fitted inhibition curve with a large enough effect; inconclusive = small, poorly fitted or top-dose-only effect, or another doubt; inactive = no such curve, though single readings can be large or run the other way.

O=C(NC1CC1)c1cc2c(s1)-c1ccccc1OC2	Pf growth 96h 13µM (no result: Pf growth 48h)
CCN1CCN(C(=O)c2ccc3c(c2)S(=O)(=O)c2ccccc2C3=O)CC1	none (no result: NS1 inh)
C/C=C/COC(=O)c1[nH]c2c(c1C)C(=O)CC(c1ccco1)C2 (configuration not stated)	Pf growth 48h 1.5µM
Cc1nn2c(=O)cc(CSCC(=O)Nc3ccccc3Cl)nc2s1	Pf growth 96h 12µM
CCC(=O)N(Cc1ccc(C)cc1)Cc1cc2cc3c(cc2[nH]c1=O)OCO3	none (no result: Pf growth 48h)
COc1cccc(C(=O)N2CCC2(C)C(=O)O)c1 (configuration not stated)	none (no result: Pf growth 48h, NS1 inh, SARS PLP yeast, Pf growth 96h)
CSc1cccc(NC(=S)N2CCCN(Cc3cccc(Cl)c3)C2)c1	Pf growth 48h 10µM (no result: NS1 inh)
CC(=O)n1cc([C@@H]2C=C(C(=O)NCc3ccccc3)O[C@H](OCCCCO)C2)c2ccccc21	Pf growth 48h inconclusive, Pf growth 96h inconclusive
CC(=O)N/C(=C\c1ccccc1)C(=O)OCC(=O)N(CC(C)C)c1c(N)n(Cc2ccccc2)c(=O)[nH]c1=O	none (no result: NS1 inh)
O=C(O)C(O)(c1ccccc1)C1CCCCC1 (configuration not stated)	Pf growth 96h inconclusive
COCCNC(=O)C(c1cccc(OC)c1)N(C(=O)Cn1nnc2ccccc21)c1cccnc1 (configuration not stated)	none (no result: Pf growth 48h)
CCN1CCN(Cc2c(O)ccc3c2O/C(=C\c2ccc(C)cc2)C3=O)CC1	Pf growth 48h 5.22µM, Pf growth 96h 2.33µM (no result: NS1 inh)
Clc1ccc(C(OCCN2CCCCC2)c2ccccc2)cc1 (configuration not stated)	Pf growth 48h inconclusive, Pf growth 96h inconclusive (no result: NS1 inh, SARS PLP yeast)
Cc1ccc2c(c1)N(CC(=O)NCCC1=CCCCC1)C(=O)c1cccnc1O2	Pf growth 48h inconclusive, Pf growth 96h inconclusive
c1ccc(-c2nc(NC3CC3)nc(-n3ccnc3)n2)cc1	Pf growth 48h 13µM
O=C(Nc1nnc(CSCc2ccccc2F)s1)c1cccc([N+](=O)[O-])c1	Pf growth 96h 13µM
O=C(Nc1ccc(Cl)cc1)c1ccc(Br)cc1F	none
COCCCNC(=O)C1CCN(c2nc(C)cc(C)n2)CC1	Pf growth 96h 5.2µM
CCOC(=O)c1c(C)n(CC)c2c1cc(O)c1ccccc12	none
C=CCOC(=O)c1[nH]c2c(c1C)C(=O)CC(c1ccco1)C2 (configuration not stated)	Pf growth 48h 5.2µM
O=c1c2ccccc2ncn1CCCOc1ccccc1[N+](=O)[O-]	none
c1ccc(-c2nc(-n3ccnc3)nc(-n3ccnc3)n2)cc1	Pf growth 48h 8.3µM, Pf growth 96h 2.3µM
COc1cc(CN2C[C@@H](CO)O[C@@H](n3cnc4c(N(C)C)ncnc43)C2)cc(OC)c1OC	none (no result: Pf growth 48h, NS1 inh, SARS PLP yeast, Pf growth 96h)
CCN(CC)S(=O)(=O)c1cc(NC(=O)c2ccc(-n3cncn3)c([N+](=O)[O-])c2)ccc1C	Pf growth 48h 13µM, Pf growth 96h 15µM
O=C(c1cc2cc(F)ccc2[nH]1)N1CCN(C(=O)c2ccco2)CC1	Pf growth 48h inconclusive, Pf growth 96h inconclusive
Cc1cc(C(C)(C)C)cc(CN2CCN(S(=O)(=O)c3cccs3)CC2)c1O	none (no result: Pf growth 48h, NS1 inh, SARS PLP yeast, Pf growth 96h)
Cc1ccc(C(=O)OCC(=O)Nc2cc(S(=O)(=O)N3CCOCC3)ccc2C)cc1	none (no result: NS1 inh)
O=C(Nc1ccccc1)Nc1nnc(Cc2ccc(F)cc2)s1	Pf growth 48h inconclusive, Pf growth 96h 8.28µM
N#Cc1c(-n2cccc2/C=N/O)sc2c1CCCC2	Pf growth 96h 15µM
CCc1cccc(CC)c1-n1c(SCn2nnc3ccccc3c2=O)nnc1-c1cccnc1	Pf growth 96h 4.1µM (no result: Pf growth 48h)
CCOC(=O)c1nnn(-c2ccc([N+](=O)[O-])cc2[N+](=O)[O-])c1C	Pf growth 48h 12µM (no result: NS1 inh)
CCCCCC(=O)N1C[C@@H](O)[C@H](n2cc(-c3ccc(F)cc3)nn2)C[C@@H]1c1ccccc1	none (no result: Pf growth 48h, NS1 inh, SARS PLP yeast, Pf growth 96h)
Nc1sc2c(c1C(=O)NCCc1ccccc1)CCCC2	none (no result: Pf growth 48h, NS1 inh, SARS PLP yeast, Pf growth 96h)
CN1C[C@H](C(=O)N[C@]2(C)O[C@@]3(O)[C@@H]4CCCN4C(=O)[C@H](Cc4ccccc4)N3C2=O)C=C2c3cccc4[nH]cc(c34)C[C@H]21	Pf growth 48h 0.3µM, Pf growth 96h 0.3µM (no result: NS1 inh, SARS PLP yeast, RE007 growth inh)
CN(C)Cc1c(O)ccc2c1O/C(=C\C=C\c1ccccc1)C2=O	Pf growth 48h 1.65µM, NS1 inh inconclusive
CN(C)C(=O)Oc1ccc(Br)cc1C(=O)Nc1ccc(F)c(Cl)c1	Pf growth 48h 1.2µM, Pf growth 96h inconclusive
COCc1cccc(-c2csc(C(O)c3ccccc3)n2)c1 (configuration not stated)	none (no result: Pf growth 48h, NS1 inh, SARS PLP yeast, Pf growth 96h)
O=C(Cc1cccc(F)c1)N1CCCC(CO)(Cc2ccc(F)cc2F)C1 (configuration not stated)	none
CC(C)C(=O)NC(=S)Nc1ccccc1N1CCN(C(=O)c2ccc(Cl)cc2)CC1	Pf growth 48h 1.5µM
CS(=O)(=O)c1sc(C(=O)NC(=O)Nc2cccc(C(F)(F)F)c2)c2c1C=CCC2	Pf growth 48h 2.3µM
CCCCc1c(-c2ccccc2OC)ncn1Cc1cccc(-c2ccccc2)c1	none (no result: Pf growth 48h, NS1 inh, SARS PLP yeast, Pf growth 96h)
COc1ccc2[nH]c(=O)c(CN(Cc3ccc4c(c3)OCO4)C(C)=O)cc2c1	Pf growth 96h inconclusive
CCCCC1=CC2=CC(=O)C(C)(OC(=O)CC)C(=O)C2=CN1c1ccccc1 (configuration not stated)	Pf growth 48h 10.4µM, Pf growth 96h 13.1µM
COc1ccccc1NC(=O)CN1CCN(C2c3ccccc3-c3ccccc32)CC1	Pf growth 48h 13µM, SARS PLP yeast inconclusive
CN(CCNC(=O)C1CCN(c2ncnc3c2nc2n3CCCCC2)CC1)Cc1ccccc1	Pf growth 48h inconclusive, Pf growth 96h inconclusive
Cc1ccc(S(=O)(=O)N2CCN(C(=O)c3ccc(-n4cncn4)c([N+](=O)[O-])c3)CC2)cc1C	Pf growth 48h inconclusive, Pf growth 96h 7.4µM (no result: NS1 inh)
CCOC(=O)C1CCN(Cc2ccc(F)c(F)c2)CC1	none (no result: Pf growth 48h)
O=C(NCC(=O)N1CCN(c2ccccc2O)CC1)C1CCCCC1	Pf growth 48h inconclusive, Pf growth 96h inconclusive (no result: NS1 inh)
COC(=O)c1nc(-c2ccccc2)nc(-c2ccccc2)c1C(=O)OC	none (no result: Pf growth 48h, NS1 inh, SARS PLP yeast, Pf growth 96h)
COC(=O)C1=C(c2ccc(F)cc2OCc2ccccc2)C[C@@H]2CC[C@H]1N2C(=O)NCc1ccccc1C(F)(F)F	Pf growth 48h 5.22µM, Pf growth 96h inconclusive (no result: NS1 inh)
c1ccc(CSc2nc3ncccn3n2)cc1	none (no result: NS1 inh)
CCOc1cc2c(cc1OCC)CN(C(=O)c1cccc(S(=O)(=O)N3CCCC3)c1)CC2	Pf growth 48h inconclusive, Pf growth 96h 10.4µM (no result: NS1 inh)
CCc1ccc2oc(-c3cc(N)ccc3Cl)nc2c1	RE007 growth inh 16µM, Pf growth 96h inconclusive
COC(=O)/C=C/c1ccc(OC(=O)c2ccncc2)cc1	Pf growth 96h 13µM
Cc1ccc(S(=O)(=O)N(CCCO)CC(O)CON=C2c3ccccc3-c3ccccc32)cc1 (configuration not stated)	Pf growth 48h inconclusive, Pf growth 96h 9.3µM
CCOC(=O)c1c(C)[nH]c2c1cc(O)c1ccccc12	Pf growth 48h 0.15µM, Pf growth 96h inconclusive
COc1cc2c(cc1OC)CN(C(=O)c1ccc(S(=O)(=O)N3CCCC3)cc1)CC2	none
CCOc1ccc(CCNC(=O)c2cccc(-n3cnnn3)c2)cc1OCC	Pf growth 48h inconclusive, Pf growth 96h inconclusive (no result: NS1 inh)
